Targets with a hit are over-represented here; the source holds about 7,900 in all. About 0.6% of all pairs of compound and target were hits.
Columns and labels:
Assay in all cases: log2 fold change, soluble protein after heating vs DMSO (PISA); higher = thermal stabilisation; K562 cells, 10 uM, 30 min; active = over 0.2 and 3.5 SD of the protein, either way, in both replicates (recomputed)
crizotinib = compound: C[C@@H](Oc1cc(-c2cnn(C3CCNCC3)c2)cnc1N)c1c(Cl)ccc(F)c1Cl [crizotinib]
How it was run: (§1)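 For each measurement, 10 μM compound was applied for 30 min to K562 cells at 2×10^6 cells/mL. Aliquots were heated for 3 min across 48°C-58°C, pooled, and extracted in PBS with 0.5% NP-40 at 4°C; the supernatant after 21,000xg for 90 min was soluble protein. This was quantified by TMTpro 16plex LC-MS/MS with channel sums equalised, and thermal stability was reported relative to control samples from duplicates, on a log2 fold-change scale.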

[1] = compound: C[C@@H]1COCCN1C2=NC(=NC(=C2)C3(CC3)S(=O)(=O)C)C4=C5C=CNC5=CC=C4
How it was run: as §1

doramapimod = compound: Cc1ccc(-n2nc(C(C)(C)C)cc2NC(=O)Nc2ccc(OCCN3CCOCC3)c3ccccc23)cc1 [doramapimod]
How it was run: as §1

ispinesib = compound: Cc1ccc(C(=O)N(CCCN)[C@@H](c2nc3cc(Cl)ccc3c(=O)n2Cc2ccccc2)C(C)C)cc1 [ispinesib]
How it was run: as §1

[2] = compound: Cn1cc(-c2ccc3nnc(C(F)(F)c4ccc5ncccc5c4)n3n2)cn1
How it was run: as §1

tipifarnib = compound: Cn1cncc1[C@@](N)(c1ccc(Cl)cc1)c1ccc2c(c1)c(-c1cccc(Cl)c1)cc(=O)n2C [tipifarnib]
How it was run: as §1

mubritinib = compound: FC(F)(F)c1ccc(/C=C/c2nc(COc3ccc(CCCCn4ccnn4)cc3)co2)cc1 [mubritinib]
How it was run: as §1

[3] = compound: C[C@H](C1=CC=C(C=C1)C(=O)NC2=C3C=CNC3=NC=C2)N
How it was run: as §1

duvelisib = compound: C[C@H](Nc1ncnc2nc[nH]c12)c1cc2cccc(Cl)c2c(=O)n1-c1ccccc1 [duvelisib]
How it was run: as §1

gandotinib = compound: Cc1cc(Nc2cc(CN3CCOCC3)c3nc(C)c(Cc4ccc(Cl)cc4F)n3n2)n[nH]1 [gandotinib]
How it was run: as §1

tozasertib = compound: Cc1cc(Nc2cc(N3CCN(C)CC3)nc(Sc3ccc(NC(=O)C4CC4)cc3)n2)n[nH]1 [tozasertib]
How it was run: as §1

[4] = compound: Cc1cc(SCc2sc(-c3ccc(C(F)(F)F)cc3)nc2C)ccc1OCC(=O)O
How it was run: as §1

bafetinib = compound: Cc1ccc(NC(=O)c2ccc(CN3CC[C@H](N(C)C)C3)c(C(F)(F)F)c2)cc1Nc1nccc(-c2cncnc2)n1 [bafetinib]
How it was run: as §1

[5] = compound: Cc1cccc(CC(=O)N2CCc3c2ccc(-c2cn(C)c4ncnc(N)c24)c3F)n1
How it was run: as §1

nilotinib = compound: Cc1cn(-c2cc(NC(=O)c3ccc(C)c(Nc4nccc(-c5cccnc5)n4)c3)cc(C(F)(F)F)c2)cn1 [nilotinib]
How it was run: as §1

[6] = compound: Cc1nc(Nc2n[nH]c3c2CN(C(=O)N[C@H](CN(C)C)c2ccccc2)C3(C)C)c2sccc2n1
How it was run: as §1

dasatinib = compound: Cc1nc(Nc2ncc(C(=O)Nc3c(C)cccc3Cl)s2)cc(N2CCN(CCO)CC2)n1 [dasatinib]
How it was run: as §1

[7] = compound: Cc1ncc(-c2ccnc(Nc3ccc(S(C)(=O)=O)cc3)n2)n1C(C)C
How it was run: as §1

[8] = compound: Cn1cc(-c2ccc3c(c2)CCN3C(=O)Cc2cccc(C(F)(F)F)c2)c2c(N)ncnc21
How it was run: as §1

[9] = compound: CS(=O)(=O)c1ccc(-c2cnc(N)c(C(=O)Nc3ccccc3)n2)cc1
How it was run: as §1

Measured: log2 fold change

RPS6KA5 (UniProt O75582)
UniProt O75582, sequence (O75582 whole entry, looked up): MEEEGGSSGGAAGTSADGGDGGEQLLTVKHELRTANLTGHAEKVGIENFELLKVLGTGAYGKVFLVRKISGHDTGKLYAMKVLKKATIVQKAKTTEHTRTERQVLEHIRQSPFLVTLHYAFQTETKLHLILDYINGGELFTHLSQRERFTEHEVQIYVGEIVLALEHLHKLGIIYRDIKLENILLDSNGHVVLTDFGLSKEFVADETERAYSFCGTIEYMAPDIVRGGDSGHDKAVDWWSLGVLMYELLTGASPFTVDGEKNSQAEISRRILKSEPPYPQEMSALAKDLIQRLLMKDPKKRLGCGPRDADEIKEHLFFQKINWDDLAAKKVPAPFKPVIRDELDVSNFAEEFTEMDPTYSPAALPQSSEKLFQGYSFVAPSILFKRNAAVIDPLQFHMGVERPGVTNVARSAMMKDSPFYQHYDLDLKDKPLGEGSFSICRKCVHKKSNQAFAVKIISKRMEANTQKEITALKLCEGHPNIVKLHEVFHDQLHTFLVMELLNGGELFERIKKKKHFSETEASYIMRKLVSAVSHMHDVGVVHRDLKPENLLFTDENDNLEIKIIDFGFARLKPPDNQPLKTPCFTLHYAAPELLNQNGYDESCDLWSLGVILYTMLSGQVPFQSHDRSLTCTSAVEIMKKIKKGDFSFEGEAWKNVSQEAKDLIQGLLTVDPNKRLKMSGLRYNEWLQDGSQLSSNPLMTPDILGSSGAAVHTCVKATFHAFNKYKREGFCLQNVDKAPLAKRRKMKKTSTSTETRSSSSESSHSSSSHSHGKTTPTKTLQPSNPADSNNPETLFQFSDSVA
inactive: crizotinib -0.393 | [1] 0.045 | doramapimod -0.016 | ispinesib 0.018 | [2] -0.098 | tipifarnib -0.07 | mubritinib -0.171

SCYL3 isoform 2 (UniProt Q8IZE3)
UniProt Q8IZE3, sequence (Q8IZE3 whole entry, looked up): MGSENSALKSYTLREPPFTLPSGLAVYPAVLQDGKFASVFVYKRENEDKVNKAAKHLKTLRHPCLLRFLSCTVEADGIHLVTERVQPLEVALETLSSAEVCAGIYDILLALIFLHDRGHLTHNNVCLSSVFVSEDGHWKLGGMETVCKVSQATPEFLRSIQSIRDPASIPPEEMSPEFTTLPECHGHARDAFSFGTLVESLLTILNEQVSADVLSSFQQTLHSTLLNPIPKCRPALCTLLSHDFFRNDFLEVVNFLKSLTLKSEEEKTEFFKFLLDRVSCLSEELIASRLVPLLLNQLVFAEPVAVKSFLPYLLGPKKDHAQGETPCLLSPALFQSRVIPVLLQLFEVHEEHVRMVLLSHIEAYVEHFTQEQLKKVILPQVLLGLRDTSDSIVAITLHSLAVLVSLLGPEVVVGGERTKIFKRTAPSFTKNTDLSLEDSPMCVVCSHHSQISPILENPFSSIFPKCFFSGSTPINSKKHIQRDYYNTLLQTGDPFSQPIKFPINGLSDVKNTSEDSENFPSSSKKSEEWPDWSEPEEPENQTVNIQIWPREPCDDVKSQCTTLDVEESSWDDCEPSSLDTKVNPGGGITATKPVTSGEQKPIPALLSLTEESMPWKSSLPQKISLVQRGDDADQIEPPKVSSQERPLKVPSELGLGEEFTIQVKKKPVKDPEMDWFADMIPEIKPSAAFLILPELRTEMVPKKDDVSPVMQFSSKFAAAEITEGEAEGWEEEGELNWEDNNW
inactive: crizotinib -0.118 | [1] -0.106 | [3] -0.044 | duvelisib 0.129 | gandotinib -0.069 | tozasertib -0.113 | [4] -0.024 | doramapimod -0.01 | ispinesib -0.041 | bafetinib -0.056 | [5] -0.017 | nilotinib -0.215 | [6] -0.167 | dasatinib -0.124 | [7] 0.111 | [8] -0.062 | [2] -0.05 | tipifarnib 0.044 | mubritinib 0.032

RNF185 (UniProt Q96GF1)
UniProt Q96GF1, sequence (Q96GF1 whole entry, looked up): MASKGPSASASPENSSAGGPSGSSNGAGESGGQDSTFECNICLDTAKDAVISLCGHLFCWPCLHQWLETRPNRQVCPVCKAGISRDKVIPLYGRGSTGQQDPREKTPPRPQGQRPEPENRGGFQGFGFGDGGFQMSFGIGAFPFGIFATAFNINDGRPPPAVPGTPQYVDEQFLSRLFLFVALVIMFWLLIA
inactive: [3] -0.036 | gandotinib 0.104 | tozasertib -0.112 | ispinesib -0.024 | bafetinib 0.189 | [5] -0.037 | nilotinib -0.027 | [6] -0.001 | [7] -0.022 | [8] 0.089 | [2] 0.218 | tipifarnib 0.045 | mubritinib 0.057

SERINC1 (UniProt Q9NRX5)
UniProt Q9NRX5, sequence (Q9NRX5 whole entry, looked up): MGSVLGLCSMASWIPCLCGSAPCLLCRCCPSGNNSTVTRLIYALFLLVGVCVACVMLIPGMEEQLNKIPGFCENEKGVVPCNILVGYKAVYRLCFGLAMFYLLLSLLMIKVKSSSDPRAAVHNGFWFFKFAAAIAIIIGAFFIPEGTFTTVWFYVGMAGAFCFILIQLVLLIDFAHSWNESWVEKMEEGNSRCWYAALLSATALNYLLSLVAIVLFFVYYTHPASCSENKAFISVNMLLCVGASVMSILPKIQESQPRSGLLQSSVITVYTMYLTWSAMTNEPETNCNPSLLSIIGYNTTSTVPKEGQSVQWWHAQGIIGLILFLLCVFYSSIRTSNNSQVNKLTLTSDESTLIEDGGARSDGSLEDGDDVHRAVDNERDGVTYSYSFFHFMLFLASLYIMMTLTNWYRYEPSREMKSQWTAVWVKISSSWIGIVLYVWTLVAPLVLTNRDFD
inactive: [9] 0.075 | crizotinib -0.197 | [1] 0.037 | duvelisib 0.03 | tozasertib 0.125 | [4] -0.016 | doramapimod 0.068 | ispinesib -0.048 | bafetinib -0.135 | nilotinib 0.121 | [6] 0.081 | dasatinib -0.034 | [7] -0.064 | [2] 0.054 | tipifarnib -0.112 | mubritinib 0.057

SIK3 (UniProt H0Y4E8)
inactive: [9] -0.144 | crizotinib 0.084 | [3] 0.027 | duvelisib 0.035 | gandotinib 0.118 | tozasertib -0.106 | [4] -0.056 | doramapimod -0.058 | ispinesib 0.185 | [5] -0.122 | nilotinib -0.053 | [6] -0.179 | dasatinib -0.037 | [7] 0.003 | [8] -0.016 | [2] 0 | tipifarnib 0.251 | mubritinib -0.035

RICTOR isoform 3 (UniProt Q6R327)
UniProt Q6R327, sequence (Q6R327 whole entry, looked up): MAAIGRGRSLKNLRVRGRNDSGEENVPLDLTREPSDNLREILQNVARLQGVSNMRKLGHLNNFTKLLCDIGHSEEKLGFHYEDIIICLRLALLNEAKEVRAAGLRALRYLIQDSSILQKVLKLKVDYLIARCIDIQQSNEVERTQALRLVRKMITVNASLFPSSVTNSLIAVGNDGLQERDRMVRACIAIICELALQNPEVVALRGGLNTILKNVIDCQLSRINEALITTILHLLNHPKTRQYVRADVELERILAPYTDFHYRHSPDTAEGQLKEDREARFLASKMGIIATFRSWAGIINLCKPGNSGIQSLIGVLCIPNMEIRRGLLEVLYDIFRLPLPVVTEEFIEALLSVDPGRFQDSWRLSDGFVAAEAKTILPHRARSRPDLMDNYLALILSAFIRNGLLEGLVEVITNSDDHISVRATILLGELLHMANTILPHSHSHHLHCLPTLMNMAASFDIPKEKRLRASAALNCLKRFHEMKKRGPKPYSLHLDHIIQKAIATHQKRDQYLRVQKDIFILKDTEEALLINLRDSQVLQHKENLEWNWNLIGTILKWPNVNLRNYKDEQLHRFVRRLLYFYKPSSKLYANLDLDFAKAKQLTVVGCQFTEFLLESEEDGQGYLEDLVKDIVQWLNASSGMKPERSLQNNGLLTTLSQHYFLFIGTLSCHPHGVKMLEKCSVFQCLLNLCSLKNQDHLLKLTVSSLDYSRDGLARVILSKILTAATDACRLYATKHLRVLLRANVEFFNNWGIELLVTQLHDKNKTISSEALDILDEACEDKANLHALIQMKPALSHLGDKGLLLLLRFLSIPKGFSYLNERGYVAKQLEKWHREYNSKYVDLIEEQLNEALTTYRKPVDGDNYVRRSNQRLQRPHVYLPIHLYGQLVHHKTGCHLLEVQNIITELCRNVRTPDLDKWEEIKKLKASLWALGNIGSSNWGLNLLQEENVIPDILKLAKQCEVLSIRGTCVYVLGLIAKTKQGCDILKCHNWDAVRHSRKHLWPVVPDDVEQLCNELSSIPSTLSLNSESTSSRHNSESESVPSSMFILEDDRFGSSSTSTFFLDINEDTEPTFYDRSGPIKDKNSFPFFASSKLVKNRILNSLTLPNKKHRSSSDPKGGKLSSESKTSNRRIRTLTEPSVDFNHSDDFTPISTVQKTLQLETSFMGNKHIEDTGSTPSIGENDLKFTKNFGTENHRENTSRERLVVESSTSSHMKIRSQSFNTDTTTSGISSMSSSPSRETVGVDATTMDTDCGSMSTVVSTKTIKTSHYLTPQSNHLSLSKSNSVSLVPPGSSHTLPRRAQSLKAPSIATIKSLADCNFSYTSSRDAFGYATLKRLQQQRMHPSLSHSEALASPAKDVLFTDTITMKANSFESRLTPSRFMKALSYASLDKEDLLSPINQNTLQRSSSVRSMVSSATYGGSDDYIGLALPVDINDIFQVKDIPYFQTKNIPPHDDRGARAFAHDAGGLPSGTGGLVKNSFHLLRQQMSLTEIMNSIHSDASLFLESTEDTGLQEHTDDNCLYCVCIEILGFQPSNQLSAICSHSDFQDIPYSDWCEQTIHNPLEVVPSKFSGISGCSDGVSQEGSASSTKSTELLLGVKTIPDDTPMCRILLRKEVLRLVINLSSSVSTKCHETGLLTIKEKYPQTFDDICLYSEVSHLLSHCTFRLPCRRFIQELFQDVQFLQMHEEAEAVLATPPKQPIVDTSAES
inactive: [9] -0.017 | [1] -0.146 | duvelisib -0.027 | gandotinib -0.015 | tozasertib -0.127 | [4] -0.072 | [5] 0.141 | nilotinib -0.102 | [6] 0.176 | dasatinib -0.044 | [7] -0.023 | tipifarnib -0.052
